BoNT A protease: BoNT/A light chain protease inhibitors, primary screen, biochemical, flow cytometry, MLPCN library | AID 588499, 2011 | multiplex microsphere protease substrate cleavage | inhibition, % at 10 µM | 0.17% of 360,000 active | Botulinum neurotoxin type A light chain protease (Clostridium botulinum A str. ATCC 3502)
PriA SSB inh: inhibitors of Klebsiella pneumoniae PriA binding to SSB C-terminal tail, primary screen, biochemical, AlphaScreen; PriA–SSB C-terminal tail interaction (Klebsiella pneumoniae); AlphaScreen SSBct-PriA binding, biotinylated peptide; inhibition, % at 33 µM; 0.6% of 430,000 active; in the data active = inhibition mostly above about 37%, no sharp cut-off; inactive = mostly below about 20%
Bead autofluor: counter-screen for toxin protease inhibitors: compound fluorescence; compound autofluorescence counterscreen, microsphere flow cytometry; hits give high values; fluorescence intensity (concentration not given with the values); 3.1% of 360,000 active; AID 624483; in the data active = fluorescence intensity above about 16000; inconclusive = no clear call, values can overlap the other calls
BoNT-F LC inh: BoNT/F light chain protease inhibitors, primary screen, biochemical, flow cytometry, MLPCN library; AID 588497, 2011; 0.22% of 360,000 active; inhibition, % at 10 µM; Botulinum neurotoxin type F light chain protease (Clostridium botulinum); Multiplex microsphere protease cleavage assay; in the data active = inhibition above about 35%, passing the limit was not always enough; inconclusive = no clear call, values can overlap the other calls
Anthrax LF inh2: Bacillus anthracis LF protease inhibitors, primary screen, biochemical, multiplex microsphere, MLPCN library; 0.12% of 360,000 active; inhibition, % at 10 µM; multiplex microsphere protease cleavage assay; AID 588501, 2011; Lethal factor (Bacillus anthracis), P15917
Of the large screens only hits and unclear results are named; the others gave an inactive call. Hits are enriched below; roughly 3.1% of the tested compounds scored in any of these assays. Cut-off read from the data, not from the text of the source, unless noted: active = inhibition above about 30%; inconclusive = no clear call, values can overlap the other calls; inactive = below that.

Oc1c(C=C2N=c3ccccc3=N2)sc(=S)n1C1CCCCC1	BoNT A protease 69.8, Anthrax LF inh2 33.0
Nc1ccc(N=Nc2ccccc2)c2ccccc12	none
N=C(N)c1ccc(N=Nc2c(O)ccc3c2[nH]c2ccccc23)cc1	PriA SSB inh 82
Cn1c(=O)c2c(=S)cc[nH]c2n(C)c1=O	none (no result: BoNT A protease, Bead autofluor, BoNT-F LC inh, Anthrax LF inh2)
O=C(Nc1ccc(-c2nc3ccccc3o2)cc1)c1cc(-n2cnnc2)ccc1Cl	Bead autofluor 23846
CCOc1ccc(C(=O)Nc2nnc(SCC(=O)Nc3nccs3)s2)cc1	none (no result: BoNT A protease, Bead autofluor, BoNT-F LC inh, Anthrax LF inh2)
O=C(c1ccc(-n2cccc2)cc1)N1CCS[C@H](c2ccccc2)CC1	PriA SSB inh 35 (no result: BoNT A protease, Bead autofluor, BoNT-F LC inh, Anthrax LF inh2)
C(=N\n1cnnc1)/c1cccc(Oc2ccccc2)c1	Bead autofluor 22913 (no result: PriA SSB inh)
O=C(Nc1nnc(CSc2ccccc2)o1)c1sc2ccccc2c1Cl	none (no result: BoNT A protease, Bead autofluor, BoNT-F LC inh, Anthrax LF inh2)
CCOc1ccc(-c2cnc(N)n2C)cc1	none
CCc1cccc(NC(=O)CN2C(=O)NC3(CCCCCCC3)C2=O)c1	none
CCNC(=O)c1sc(NS(=O)(=O)c2ccccc2)nc1C	none (no result: BoNT A protease, Bead autofluor, BoNT-F LC inh, Anthrax LF inh2)
CC(O)(CNC(=O)c1ccccc1S(=O)(=O)C(F)F)c1ccco1 (configuration not stated)	none (no result: BoNT A protease, Bead autofluor, BoNT-F LC inh, Anthrax LF inh2)
CCC(NS(=O)(=O)c1c(C)[nH]c(=O)[nH]c1=O)C12CC3CC(CC(C3)C1)C2 (configuration not stated)	none
O=C(Cn1nc(-c2ccco2)n(C2CC2)c1=O)Nc1nc2ccccc2s1	none (no result: BoNT A protease, Bead autofluor, BoNT-F LC inh, Anthrax LF inh2)
CCN(CCC(=O)O)c1ccccc1	none
CCN(CC)CCCOC(=O)C(OC(C)C)(c1ccccc1)c1ccccc1	BoNT A protease 36, Bead autofluor inconclusive, BoNT-F LC inh 43
Cc1ccc(NC2=NC(c3ccc(F)cc3)n3c(nc(C)cc3=O)N2)c(C)c1 (configuration not stated)	BoNT-F LC inh inconclusive
O=C(c1ccco1)N(CCC(c1ccccc1)c1ccco1)Cc1ccc(F)cc1 (configuration not stated)	Bead autofluor 16623
CCOc1ccc(Cc2nnc(SCC(N)=O)n2C)cc1	Bead autofluor 21499
CCOc1ccc(-c2cc(=O)n(CC(=O)Nc3nc4ccccc4s3)cn2)cc1	none (no result: BoNT A protease, Bead autofluor, BoNT-F LC inh, Anthrax LF inh2)
CCCc1ncc(C(=O)c2ccc(OC)cc2)n1C	Bead autofluor 24262
COc1ccc(N2CCN(c3oc(-c4ccccc4OC)nc3C#N)CC2)cc1	Bead autofluor 21565
Cc1ccc(SCC(=O)Nc2nnc(-c3c(C)cc(C)cc3C)s2)cc1	none (no result: BoNT A protease, Bead autofluor, BoNT-F LC inh, Anthrax LF inh2)
COc1cccc(NC(=O)COC(=O)CCCc2c[nH]c3ccccc23)c1	Bead autofluor 22839
COc1ccc(C2CC(=O)N(CC(=O)NCC3CCCO3)c3ccccc3S2)cc1 (configuration not stated)	none
O=C(CCCSc1nc2ccccc2[nH]1)N1CCN(c2ccccc2)CC1	Bead autofluor 20365
CCCn1c(SCC(=O)Nc2nc3c(s2)CCCC3)nc2c1c(=O)n(C)c(=O)n2C	Bead autofluor 23637
O=C1CC(c2cccnc2)CN1 (configuration not stated)	none (no result: BoNT A protease, Bead autofluor, BoNT-F LC inh, Anthrax LF inh2)
CNC(=O)NC1CCCCc2sccc21 (configuration not stated)	Bead autofluor 16866
CCOc1cccc2cc(C(=O)N3CCN(C/C=C/c4ccccc4)CC3)c(=O)oc12	BoNT A protease inconclusive, Bead autofluor 16172
Cc1c(C(=O)N2CCN(S(C)(=O)=O)CC2)oc2ccccc12	Bead autofluor 20670
CCOC(=O)c1ccc(NC(=O)CN2C(=O)CNC2=O)cc1	Bead autofluor 23272
O=C(CN1C(=O)c2cccc3cccc1c23)NCc1ccc2c(c1)OCO2	BoNT A protease inconclusive, Bead autofluor 23642
O=C(Nc1nccs1)c1ccc(Cl)c(N2C(=O)CCS2(=O)=O)c1	none (no result: BoNT A protease, Bead autofluor, BoNT-F LC inh, Anthrax LF inh2)
N/C(Cc1ccc(Cl)cc1)=N\OC(=O)c1ccccc1	BoNT-F LC inh 42 (no result: PriA SSB inh)
Cc1noc(C)c1CCc1nc(-c2ccc(Cl)cc2)no1	none (no result: BoNT A protease, Bead autofluor, BoNT-F LC inh, Anthrax LF inh2)
COc1cnc(-c2ccccn2)nc1Oc1ccc(Cl)cc1	PriA SSB inh 52.3, Bead autofluor 16340
Oc1c(C=C2N=c3ccccc3=N2)sc(=S)n1-c1ccccc1	BoNT A protease 44.1
COc1ccc(-c2noc(C3CCCN(S(=O)(=O)c4cccc(Cl)c4)C3)n2)cc1OC (configuration not stated)	Bead autofluor 23625
CCn1c(SCC(=O)N/N=C/C=C\c2ccccc2[N+](=O)[O-])nc2ccccc21	BoNT A protease inconclusive, Bead autofluor 22694 (no result: PriA SSB inh)
Cc1ccccc1OCC(=O)NC1CCC(Oc2nccnc2C#N)CC1 (configuration not stated)	none (no result: BoNT A protease, Bead autofluor, BoNT-F LC inh, Anthrax LF inh2)
Cc1ccccc1C(=O)NCCCn1ccnc1	BoNT-F LC inh 37
COc1cc(C(=O)NCCSc2ccc(Cl)cc2)cc(OC)c1OC	none
CCCc1cc(=O)n2[nH]c(C)cc2n1	Bead autofluor 24507
O=C1CCCCCN1CO	none (no result: BoNT A protease, Bead autofluor, BoNT-F LC inh, Anthrax LF inh2)
CN1CCN(c2nc3c(c(=O)[nH]c(=O)n3C)n2CCCSc2ncccn2)CC1	Bead autofluor 22784
O=C(CCC1CCCCC1)N1CCOCC1CO (configuration not stated)	none (no result: BoNT A protease, Bead autofluor, BoNT-F LC inh, Anthrax LF inh2)
COc1cc(OC)cc(C(=O)Nc2ccc(-c3nc4ccccc4o3)cc2)c1	none
c1ccc(OC2CC3CCC(C2)N3)nc1 (configuration not stated)	PriA SSB inh 96 (no result: BoNT A protease, Bead autofluor, BoNT-F LC inh, Anthrax LF inh2)
Cc1c(Cl)cccc1Nc1ccccc1C(=O)O	none
COc1cccc(C(=O)Nc2c(C(N)=O)oc3ccccc23)c1	none
COc1ccc(CN(CC(=O)Nc2ccccc2)S(=O)(=O)c2cccnc2)cc1	none (no result: BoNT A protease, Bead autofluor, BoNT-F LC inh, Anthrax LF inh2)
CC(NC(=O)c1ccc2c(c1)OCCO2)C(=O)O (configuration not stated)	none
CN(C)CC#CCNC(=O)c1ccc2[nH]ccc2c1	none (no result: BoNT A protease, Bead autofluor, BoNT-F LC inh, Anthrax LF inh2)
Clc1ccc(SCc2nc3ccccc3[nH]2)cc1	BoNT A protease inconclusive, Bead autofluor 21863
Cc1ccc(S(=O)(=O)N=C(NC(=S)Nc2ccccc2)c2ccccc2)cc1	none (no result: BoNT A protease, Bead autofluor, BoNT-F LC inh, Anthrax LF inh2)
Nc1nnc(SCc2ccc(F)cc2)n1-c1ccccc1	Bead autofluor 21997
COc1ccccc1NC(=O)CSc1nnc(Cc2cccn2C)n1CCc1ccccc1	Bead autofluor 24958
O=C(CCc1ccc(Cl)c(F)c1)N1CC(N2C(=O)CCC2=O)C1	none (no result: BoNT A protease, Bead autofluor, BoNT-F LC inh, Anthrax LF inh2)
Cc1nc2ccc3[nH]snc3c2n1	Bead autofluor 23032
CCC(C)NC(=O)c1ccc(COc2ccccc2Cl)cc1 (configuration not stated)	Bead autofluor 21804
Cn1c(=O)c2c(nc(NCC3CCCO3)n2C)n(C)c1=O (configuration not stated)	none
COc1ccc(F)cc1S(=O)(=O)NCCOc1cccc(C(F)(F)F)c1	none (no result: BoNT A protease, Bead autofluor, BoNT-F LC inh, Anthrax LF inh2)
CCOc1ccc(N(CC(=O)NCCc2ccccc2)C(=O)CCC(=O)Nc2cc(C)ccn2)cc1	PriA SSB inh 104.3
COc1ccc(C)cc1S(=O)(=O)N1CCN(CCn2ccnc2)CC1	none (no result: BoNT A protease, Bead autofluor, BoNT-F LC inh, Anthrax LF inh2)
